# About 83,000 compounds went through this panel and 20% of them were active in at least one assay; those are over-represented in the sample as a whole.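 Plates (96-well) were seeded with cells, treated with compound at one concentration, and incubated for 48 hours before percent growth was determined.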 Calls of active or inactive are those of the source. How the source made its calls: active means growth percent below 10; inactive means the rest.
# System: OVCAR-4 ovarian
# Experiment: NCI-60 one-dose screen, 48 h (100 = growth as untreated, 0 = no growth, -100 = all killed)
# Conditions: 10 µM unless noted
row,Compound,growth
1,COC1CC(N)C2OC(c3ccccc3)OCC2O1 (stereo unspecified),97.5% (inactive)
2,COc1ccc2[nH]cc(C(c3ccc(Cl)cc3)N3CCCC3)c2c1 (stereo unspecified),104% (inactive)
3,CCOP(=O)(O)OP(=O)(O)OCC,105% (inactive)
4,COc1cccc(/C=N/N=C(N)N)c1,91.5% (inactive)
5,COc1ccc(C2CC(c3ccc(Nc4ccnc5cc(Cl)ccc45)cc3)=NN2c2ccccc2)cc1 (stereo unspecified),163% (inactive)
6,CC1=C(O)C(=O)C(c2c(C)cc(C)c(Br)c2C)=C(O)C1=O,45.6% (inactive)
7,FC(F)(F)C1=NNC(c2ccc3ccccc3c2)=NN1,96.2% (inactive)
8,NC(N)=N/N=C\c1ccc(OCc2ccccc2)cc1,56.8% (inactive)
9,COc1ccc(NC(=O)C2c3ccccc3C(=O)N(CC(C)C)C2c2cccs2)cc1 (stereo unspecified),93.6% (inactive)
10,NC(N)=N/N=C\c1cccc(OCc2ccccc2)c1,64.3% (inactive)
11,CS(=O)(=O)Nc1cc(-c2cc3ncc(C#N)c(Nc4ccc(Oc5ccccc5)c(Cl)c4)c3s2)cnc1Cl,57.6% (inactive)
12,Cc1ccc(NC(=O)c2nc(S(C)(=O)=O)oc2-c2ccc(F)cc2)cc1Nc1ccc2ncn(C)c(=O)c2c1,104% (inactive)
13,CC(=O)[C@H]1CC[C@H]2[C@@H]3CC[C@H]4CC=CC[C@]4(C)[C@H]3CC[C@]12C,89.9% (inactive)
14,COc1cccc(NC(=O)[C@H](C(C)C)n2c(=O)[nH]c3ccccc3c2=O)c1,105% (inactive)
15,CC(C)N1CCN(c2ccncc2S(=O)(=O)N2CCN(C)CC2)CC1,96.1% (inactive)
16,[O-]/[N+](=C\c1ccccc1)CC1(O)CCCCC1,95.9% (inactive)
17,CCc1ccc(-c2ccc(NC3CCCCCC3)nn2)cc1S(N)(=O)=O,102% (inactive)
18,C[C@@H]1C[C@H](N)C[C@H](c2ccncc2NC(=O)c2ccc(F)c(-c3c(F)cccc3F)n2)C1,53.2% (inactive)
19,COC(=O)C(CCC(=O)CCl)N1C(=O)c2ccccc2C1=O (stereo unspecified),72.9% (inactive)
20,CCCCCCCCCCCCCCC(C(=O)OCC)C(=O)OCC,109% (inactive)
21,O=C(Nc1ccc2[nH]c3ccccc3c2c1)c1ccccc1Cl,101% (inactive)
22,CN(C)c1ccc(/C=C(\C#N)c2nc3ccccc3n2C)cc1,55.2% (inactive)
23,O=C(CS)OCC(COC(=O)CS)(COC(=O)CS)COC(=O)CS,83.6% (inactive)
24,C#CC[C@@H]1C[C@]2(C)[C@H]3CC=C4[C@H]5[C@@H](C)[C@H](C)CC[C@]5(C(=O)NCCCCN)CC[C@@]4(C)[C@]3(C)CC[C@H]2C(C)(C)[C@H]1OC(C)=O,68.3% (inactive)
25,CC(=O)N1N=C(c2ccc(C)cc2)CC1c1cn(-c2ccccc2)nc1-c1cccc(Nc2ccnc3cc(Cl)ccc23)c1 (stereo unspecified),120% (inactive)
26,CCN(CC)CCC(CNc1ccnc2cc(Cl)ccc12)c1ccc(O)cc1 (stereo unspecified),91.4% (inactive)
27,CNC(=O)c1ccccc1Sc1ccc2c(/C=C/c3ccccn3)n[nH]c2c1,34.2% (inactive)

# System: SK-OV-3 ovarian
# Experiment: as above
# Conditions: 10 µM unless noted
row,Compound,growth
1,COc1ccc(C2C3CCc4ccccc4C3=NN2C(=O)c2cc(OC)c(OC)c(OC)c2)cc1O (stereo unspecified),88% (inactive)
2,CCOC(=O)c1ccc(NC(=O)NC2=NCCS2)cc1,11.5% (inactive)
3,CC(C)COC(=O)NC(C)(C)C,103% (inactive)
4,Cn1c(=O)c2[nH]c(Cc3ccc4c(c3)OCO4)nc2n(C)c1=O,107% (inactive)
5,Nc1nc(N)c2c(n1)NC(c1sc(Cl)nc1Cl)CC(c1ccc3c(c1)OCO3)=N2 (stereo unspecified),17.4% (inactive)
6,Cc1ccccc1N1C(c2ccccc2)=NNC12C=CC(=O)c1c(O)cccc12 (stereo unspecified),74.4% (inactive)
7,Nc1nc(N)c2c(n1)NC(c1sc(Cl)nc1Cl)CC(c1ccccc1)=N2 (stereo unspecified),74% (inactive)
8,C=C1NC(=O)C(C(C)CC)NC(=O)C2CSCC(NC(=O)CCC(=O)O)C(=O)NC(Cc3ccccc3)C(=O)NC(C)C(=O)NC(CC(C)CC)C(=O)NC(C(=O)NC(Cc3ccccc3)C(=O)N3CCCC3C(=O)N2)C(C)OC(=O)C(CO)NC(=O)C(C(O)COC)N(C)C(=O)C(C(C)C)NC(=O)C(CC(C)CC)NC1=O (stereo unspecified),39% [6 µM] (inactive)
9,Cc1nc2c(-c3cnc(N)nc3)nc(N3CCOCC3)nc2n1C(C)C,-39.7% (active)
10,C=CC[C@]1(O)CC[C@H]2[C@@H]3CCc4cc(O)ccc4[C@H]3CC[C@@]21C,107% (inactive)
11,COS(=O)(=O)CCN(CCOS(C)(=O)=O)S(C)(=O)=O,104% (inactive)
12,Cc1nc2ccc(Nc3nc(NCCN4CCOCC4)nc(Nc4ccc(F)cc4)n3)cc2n1Cc1ccccc1,79% (inactive)
13,COC1CC(N)C2OC(c3ccccc3)OCC2O1 (stereo unspecified),115% (inactive)
14,COc1ccc2[nH]cc(C(c3ccc(Cl)cc3)N3CCCC3)c2c1 (stereo unspecified),109% (inactive)
15,CCOP(=O)(O)OP(=O)(O)OCC,97.3% (inactive)
16,COc1cccc(/C=N/N=C(N)N)c1,111% (inactive)
17,COc1ccc(C2CC(c3ccc(Nc4ccnc5cc(Cl)ccc45)cc3)=NN2c2ccccc2)cc1 (stereo unspecified),108% (inactive)
18,CC1=C(O)C(=O)C(c2c(C)cc(C)c(Br)c2C)=C(O)C1=O,88.3% (inactive)
19,FC(F)(F)C1=NNC(c2ccc3ccccc3c2)=NN1,104% (inactive)
20,NC(N)=N/N=C\c1ccc(OCc2ccccc2)cc1,77.1% (inactive)

row,Compound,growth
1,COc1ccc(NC(=O)C2c3ccccc3C(=O)N(CC(C)C)C2c2cccs2)cc1 (stereo unspecified),96.5% (inactive)
2,NC(N)=N/N=C\c1cccc(OCc2ccccc2)c1,81.6% (inactive)
3,CS(=O)(=O)Nc1cc(-c2cc3ncc(C#N)c(Nc4ccc(Oc5ccccc5)c(Cl)c4)c3s2)cnc1Cl,43.4% (inactive)
4,Cc1ccc(NC(=O)c2nc(S(C)(=O)=O)oc2-c2ccc(F)cc2)cc1Nc1ccc2ncn(C)c(=O)c2c1,107% (inactive)
5,CC(=O)[C@H]1CC[C@H]2[C@@H]3CC[C@H]4CC=CC[C@]4(C)[C@H]3CC[C@]12C,101% (inactive)
6,COc1cccc(NC(=O)[C@H](C(C)C)n2c(=O)[nH]c3ccccc3c2=O)c1,101% (inactive)
7,CC(C)N1CCN(c2ccncc2S(=O)(=O)N2CCN(C)CC2)CC1,103% (inactive)
8,[O-]/[N+](=C\c1ccccc1)CC1(O)CCCCC1,113% (inactive)
9,CCc1ccc(-c2ccc(NC3CCCCCC3)nn2)cc1S(N)(=O)=O,105% (inactive)
10,C[C@@H]1C[C@H](N)C[C@H](c2ccncc2NC(=O)c2ccc(F)c(-c3c(F)cccc3F)n2)C1,62% (inactive)
11,COC(=O)C(CCC(=O)CCl)N1C(=O)c2ccccc2C1=O (stereo unspecified),113% (inactive)
12,CCCCCCCCCCCCCCC(C(=O)OCC)C(=O)OCC,112% (inactive)
13,O=C(Nc1ccc2[nH]c3ccccc3c2c1)c1ccccc1Cl,50.5% (inactive)
14,CN(C)c1ccc(/C=C(\C#N)c2nc3ccccc3n2C)cc1,34.8% (inactive)
15,O=C(CS)OCC(COC(=O)CS)(COC(=O)CS)COC(=O)CS,103% (inactive)
16,C#CC[C@@H]1C[C@]2(C)[C@H]3CC=C4[C@H]5[C@@H](C)[C@H](C)CC[C@]5(C(=O)NCCCCN)CC[C@@]4(C)[C@]3(C)CC[C@H]2C(C)(C)[C@H]1OC(C)=O,109% (inactive)
17,CC(=O)N1N=C(c2ccc(C)cc2)CC1c1cn(-c2ccccc2)nc1-c1cccc(Nc2ccnc3cc(Cl)ccc23)c1 (stereo unspecified),114% (inactive)
18,CCN(CC)CCC(CNc1ccnc2cc(Cl)ccc12)c1ccc(O)cc1 (stereo unspecified),104% (inactive)
19,CNC(=O)c1ccccc1Sc1ccc2c(/C=C/c3ccccn3)n[nH]c2c1,44.5% (inactive)

# Reference: PubChem BioAssay (NCI)
